Experimental data as given in ChEMBL document CHEMBL3988442, “University of Dundee, Small-Polar-MMV Screening Library” (2021).

Legend:
[1] = biological target: T1, Aspartate--tRNA(Asp/Asn) ligase (Mycobacterium tuberculosis (strain ATCC 25618 / H37Rv)) (UniProt P9WFW3); assay: Assay for Asp RNA synthetase-1 from Mycobacterium tuberculosis; format: functional; parameters: scale not given: direction of the effect not stated beside the values; settings: 30 µM; further: in the data most compounds retested in dose-response had high values
T1 sequence (whole entry): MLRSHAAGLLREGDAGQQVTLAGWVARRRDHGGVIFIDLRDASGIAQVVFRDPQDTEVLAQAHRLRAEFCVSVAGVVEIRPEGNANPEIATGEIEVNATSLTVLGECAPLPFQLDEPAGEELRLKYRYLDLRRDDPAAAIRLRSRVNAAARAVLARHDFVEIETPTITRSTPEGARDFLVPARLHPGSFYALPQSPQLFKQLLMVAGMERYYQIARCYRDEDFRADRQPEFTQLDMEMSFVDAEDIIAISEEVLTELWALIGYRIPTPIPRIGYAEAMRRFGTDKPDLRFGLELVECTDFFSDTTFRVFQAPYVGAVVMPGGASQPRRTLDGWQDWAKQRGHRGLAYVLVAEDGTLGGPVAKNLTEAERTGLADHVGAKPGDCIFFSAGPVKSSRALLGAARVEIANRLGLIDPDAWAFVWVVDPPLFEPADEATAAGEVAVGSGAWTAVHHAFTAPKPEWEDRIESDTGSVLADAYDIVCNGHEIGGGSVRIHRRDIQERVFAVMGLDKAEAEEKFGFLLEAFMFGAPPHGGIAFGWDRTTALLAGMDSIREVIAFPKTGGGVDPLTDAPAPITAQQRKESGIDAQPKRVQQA

[2] = biological target: Shiga toxin 2 (Escherichia coli O157:H7) (UniProt P09385+P09386); assay: E. coli 0.157:H7 Shiga Toxin SOP - stx2 screening assay; format: functional; parameters: scale not given: direction of the effect not stated beside the values; settings: 30 µM

Row | SMILES | Percent Effect [1] | Percent Effect [2]
1 | CNC(=O)c1cc2c(nc1NC(C)C)CCN(C(=O)NC(C)C)CC2 | -2.07% | 0.412%
2 | Cc1nc(O)c2nnn(C[C@H]3CCCN3C(=O)C(C)(C)C)c2n1 | 5.78% | -7.47%
3 | N#Cc1cc(NC(=O)c2ccsc2)ccc1N1CCC(O)CC1 | 3.33% | -57.5%
4 | CCN(Cc1cccc(Cl)c1)Cc1nc2c(cnn2C)c(=O)[nH]1 | -2.28% | 31.3%
5 | CN(Cc1ccsc1)C(=O)c1cccc(NS(C)(=O)=O)c1 | -4.16% | -32.9%
6 | NS(=O)(=O)CCNC(=O)c1nnn(-c2ccccc2)c1C1CC1 | 2.35% | -12.7%
7 | O=c1[nH]c2c(c(=O)n1C1CCCCC1)CCC2NCCc1ccccc1 (configuration not stated) | -2.9% | 3.31%
8 | Cc1ccc(CN2CC(C(=O)Nc3ccccc3)C3(CCOCC3)C2)s1 (configuration not stated) | 8.04% | -1.18%
9 | O=C(NCc1cccnc1)C1=NN(c2ccccc2)C(=O)CN1 | 14.8% | -1.16%
10 | COc1cccc(COCC(=O)N2CCCC(c3cc(C)[nH]n3)C2)c1 (configuration not stated) | 1.92% | 28.3%
11 | NC(=O)c1ccc(N2CCCCC2)c(NC(=O)c2cncc(Br)c2)c1 | 13.7% | -52.6%
12 | CN(CC(=O)N(C)C1CCCCC1)C1CCc2ccccc21 (configuration not stated) | 0.433% | 34.7%
13 | CCCS(=O)(=O)NCC1CCOc2ccccc2C1 (configuration not stated) | 0.416% | -40%
14 | COc1ncccc1CNC(=O)NCCNC(=O)c1ccco1 | -10.1% | -25%
15 | COC(=O)c1ccccc1NC(=O)c1nc2ccccc2n(C)c1=O | 2.38% | -9.47%
16 | O=C(NCc1cc[nH]n1)N(CCCO)C1CCc2ccccc21 (configuration not stated) | 1.93% | 0.536%
17 | COCC1Cn2nnc(-c3cnn(C)c3)c2CN1Cc1ccc(C)s1 (configuration not stated) | 1.73% | -7.17%
18 | CCc1noc(CNc2ccc(F)cc2OCC2CC2)n1 | 1.97% | 0.5%
19 | Cc1cc(C)n(CC(=O)N2CCC(NS(=O)(=O)c3ccccc3)CC2)n1 | 0.878% | 31.2%
20 | O=C(Cn1ccnc1)N1C[C@@H]2CC[C@H](Oc3ccccc3)[C@@H]2C1 | 5.52% | 2.5%
21 | Cc1cc(C)n(CC(C)CNC(=O)[C@@H](C)NC(=O)OC(C)(C)C)n1 (some centres not stated) | -1.38% | 9.62%
22 | CC(C)c1n[nH]c(C(=O)Nc2cc[nH]n2)c1Br | -4.43% | 13.3%
23 | COc1cccc(OCCNCc2c(C)nn(C)c2N(C)C)c1 | -1.97% | 19.6%

Row | SMILES | Percent Effect [1] | Percent Effect [2]
24 | Cc1cccc(OCCNC(=O)CN2CCCC2Cn2cccn2)c1 (configuration not stated) | -1.71% | -0.164%
25 | CS(=O)(=O)NCC1CCCN(C(=O)c2ccc(Cl)o2)C1 (configuration not stated) | 1.23% | -7.98%
26 | OCc1ccc(Cl)c(NCc2cccnc2)c1 | 1.83% | -19.3%
27 | COC(=O)N1C[C@H]2CC[C@@H]1CN(Cc1cscn1)C2 | -3.45% | 17.3%
28 | CCS(=O)(=O)N(C)C1CCN(C(=O)c2cccc(Cl)c2)CC1 | -0.493% | 14.8%
29 | C=Cn1ncc(CN2C[C@@H]3CCCN3C[C@H]2CCSC)c1C | 1.89% | -18.3%
30 | Cc1nn(CC(=O)N2CCN(c3ccncc3)CC2)c(C)c1Cl | 0.15% | -36.1%
31 | CC(Nc1cccc(CN2CCOC2=O)c1)C(=O)N1CCNC1=O (configuration not stated) | -0.922% | -28.6%
32 | Cc1nc(C)n(CC2CN(c3nnc(C)c(C)c3C#N)CCO2)n1 (configuration not stated) | -1.7% | 27.3%
33 | CCc1ncc(CNC2CC(=O)N(CCc3cccc(Cl)c3)C2)cn1 (configuration not stated) | -0.729% | -24.9%
34 | O=C1C(NCc2nnc3n2CCCC3)CCN1c1ccccc1 (configuration not stated) | -1.97% | -28.4%
35 | O=C(c1cc(COc2ccc3c(c2)OCO3)[nH]n1)N1CC=CC1CO (configuration not stated) | 1.75% | -30.9%
36 | COCCN1CCN(CCCS(C)(=O)=O)CC1C (configuration not stated) | -5.8% | -23.7%
37 | O=C(CC1CC1)N1CC[C@H]2[C@@H]1CCC(=O)N2c1cccnc1 | -4.48% | -0.916%
38 | O=C(c1cnc(-c2cccs2)s1)N1CCCN2CCCC2C1 (configuration not stated) | 8.86% | 1.08%
39 | Cc1cc(CNC(=O)N2CCCN(Cc3ccccc3)CC2)no1 | -4.23% | 9.91%
40 | CN(C)C(CNC(=O)NCCc1cccc(O)c1)c1ccco1 (configuration not stated) | 2.5% | -5.55%
41 | CC(C)c1nc(CN2CCN(C(C)c3nc(C4CC4)no3)CC2)no1 (configuration not stated) | -2.84% | 5.21%
42 | CC(C)Oc1cccc(C(O)CNC(=O)CCc2ccncc2)c1 (configuration not stated) | -1.28% | -21.1%
43 | COC(=O)c1cccc(NS(=O)(=O)c2cnc(NC(C)=O)s2)c1 | -3.37% | -26.3%
44 | COC(=O)c1ccc(C(=O)NS(=O)(=O)c2cncc(Br)c2)cc1 | -0.323% | 8.86%
45 | Cc1nc(C)n(C2CCCN(C(=O)c3cc4ccccc4n3C)C2)n1 (configuration not stated) | -0.634% | 15%
46 | CN(C)Cc1ccc(C2CCCCN2C(=O)c2cc(C3CC3)n[nH]2)cc1 (configuration not stated) | -1.82% | 2.95%
